# Results as given in PubChem BioAssay (NCI).
# Compounds without any hit were thinned out: in the full panel of roughly 79,000, 15% have a hit. A number with no mark means an inactive call. Rule as the data show it: active = growth inhibition above about 70%; inactive = the rest. Where a SMILES comes first, the peptide text is derived from it. [ ]: non-standard residue; d: D form. The star is where a group is joined. ξ: configuration not given here. ξF = NC(Cc1ccccc1)C(=O)O; Cbz = O=C(OCc1ccccc1)*; Aib = CC(C)(N)C(=O)O
# Test: NCI Yeast Anticancer Drug Screen. Data for the sgs1 mgt1 strain (AID 161);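 also: 0% = growth of cultures given vehicle only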
# Conditions: S. cerevisiae sgs1 mgt1 strain, at 50.0 µM, stronger effect = higher value
# Protocol: Growth inhibition of yeast strains with defined genetic alterations is measured as a screen for potential anti-cancer activity. Selected strains with alterations in DNA damage repair or cell cycle control were exposed to compounds and growth inhibition was measured relative to vehicle treated controls. The strain used in this assay is sgs1 mgt1
row,Structure (SMILES),growth inhibition
1,CC(=O)c1cccc(N2COC(C)(C)c3nc4ccccc4n3C2)c1,-20.1%
2,CC(C)(NC(=O)OCc1ccccc1)C(=O)NC(Cc1ccccc1)C(=O)O (stereo not given) (Cbz-[Aib]-[ξF]-OH),-5.7%
3,Oc1ccc2cc(O)ccc2c1,-1.7%
4,NN(c1ccccc1)c1ccccc1,35.5%
5,O=C(NO)C(=O)Nc1ccc(Cl)cc1[N+](=O)[O-],36.5%
6,O=C1OC2c3ccccc3C3CC(=O)C2C13 (stereo not given),9.35%
7,CNC(=S)Nc1ccccc1,3.55%
8,COC(=O)C(Cc1nc2ccc(Cl)cc2[nH]c1=O)/C(=N/O)C(=O)Nc1cccc(Cl)c1C (stereo not given),0.85%
9,NC(Cc1cccs1)C(=O)O (stereo not given),-27.6%
10,NC(=O)C(N)CC(=O)O (stereo not given),-3.1%
11,CCn1c(=O)c(Cl)c2n(C)c3ccccc3n2c1=O,-2.85%
12,CCCCB1OB(CCCC)OB(CCCC)O1,-6.2%
13,CC(=O)NC1CC(=O)N(c2ccccc2)C1=O (stereo not given),12.2%
14,COC(=O)c1ccc(C(=O)OC)cc1,15.9%
15,N#Cc1c(-c2ccccc2)ssc1=S,50.4%
16,O=C(O)c1ccc(Cl)c(N=C/C=C/c2ccccc2)c1,6.6%
17,c1ccc(-n2cccc2)cc1,9.25%
18,COc1cc2c(c([N+](=O)[O-])c1)NC(=O)C(C)S2 (stereo not given),-19.4%
19,CN(C)S(=O)(=O)c1ccc(NC(=O)OC(C)(c2ccccc2)C2CCCCC2)cc1 (stereo not given),4.05%
20,Cc1ccc(C(=O)CC(C#N)c2ccccc2)cc1 (stereo not given),13.4%

row,Structure (SMILES),growth inhibition
1,O=C1CCCC1CC(CN1CCOCC1)Sc1nnnn1-c1ccccc1 (stereo not given),17.1%
2,CCCC(C)C(=O)OC1CCCCC1C (stereo not given),-7.85%
3,COc1cc2c(cc1OC)C1=C(/C=C\C(C)=O)CCN1CC2,-4.45%
4,CC(C)CCC[C@@H](C)[C@H]1CC[C@H]2[C@@H]3CC[C@H]4CC5(C[C@]4(C)[C@H]3CC[C@]12C)Nc1ccccc1S5 (stereo not given in full),-6.2%
5,CCOC(=O)C1=C(O)c2c(OC)ccc(OC)c2C(=O)C1=O,-22.2%
6,CCOC(=O)CC1CC(CN)(C(=O)OCC)CO1 (stereo not given),-6.9%
7,Cc1cccc(CN)n1,17.4%
8,COc1c2ccoc2c(OC)c2oc(=O)ccc12,11.7%
9,C[CH2][Sn]([CH2]C)([N](c1ccccn1)c1ccccn1)[N](c1ccccn1)c1ccccn1,-26.2%
10,CCOC(=O)C(=C/C=C/NCCc1c[nH]c2ccccc12)C(=O)OCC,-20.8%
11,c1ccc(COc2ccc(OCc3ccccc3)cc2)cc1,13.1%
12,COc1cc(C)c([N+](=O)[O-])cc1[N+](=O)[O-],9.65%
13,CC=C(c1ccc(OC)cc1)c1ccc(OC)cc1,5%
14,CC1=C(CCC(C)CO)OC2CC3C4CCC5CC(O)CCC5(C)C4CCC3(C)C12 (stereo not given),-24.7%
15,Cc1ccc(C(C)[N+](=O)[O-])cc1 (stereo not given),18.4%
16,C[N+]1(C)CCC(O)C(c2ccccc2)C1 (stereo not given),-3.5%
17,CCC1=C[C@H]2CN(CCc3c([nH]c4ccccc34)[C@@](C(=O)OC)(c3cc4c(cc3OC)N(C)[C@H]3[C@@](O)(C(=O)NC)[C@H](OC(C)=O)[C@]5(CC)C=CCN6CC[C@]43[C@@H]65)C2)C1,12.8%
18,COc1cccc(C=Nc2cc(C)ccn2)c1O.COc1cccc(C=Nc2cc(C)ccn2)c1O.[Cu],9.75%
19,Cc1nc(-n2nc(-c3ccccc3)cc2-c2ccccc2)sc1C(/C=C/c1ccc([N+](=O)[O-])cc1)=N/NC(N)=S,12.7%
20,O=C1NC(=O)/C(=C/CCCO)N1,-10.4%
